Test results taken from PubChem BioAssay AID1159580 (chemical genetic matrix, 2015).
“And” between values parts separate entries of the source, which are not always exact repeats. Equal values may be shown once. Out of some 5,500 compounds screened, about 2,000 (36%) were called active. Not shown: some 18% with an inconclusive outcome. Rule as the data show it: active = normalized growth mostly below about 0.91 (no sharp cut-off); inconclusive = no clear call, values can overlap the other calls; inactive = mostly above about 0.92. The list shows a part of the results.

Experiment: chemical genetic growth profiling, strain panel (AID 1159580);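 also: tested at 20 µM; growth read once vehicle control cultures reached saturation at 30 °C; 1 = growth at the plate median or of vehicle wells; lower values mean less growth of the strain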
Details: S. cerevisiae deletion strains, growth OD

Measured: normalized growth

COC(=O)C1=CCCN(C)C1
inactive: locus YAL013W, strain DEP1, active compounds read low 1 and 1.01 | locus YAL021C, strain ccr4, active compounds read low 1.03 | locus YAL026C, strain drs2, active compounds read low 1.02 | locus YAL030W, strain snc1, active compounds read low 1 | locus YAL040C, strain CLN3, active compounds read low 0.997 | locus YBL061C, strain skt5, active compounds read low 1.02 | locus YBR009C, strain hhf1, active compounds read low 0.986 | locus YBR021W, strain FUR4, active compounds read low 1 | locus YBR023C, strain chs3, active compounds read low 1.02 | locus YBR171W, strain sec66, active compounds read low 1.02 | locus YBR229C, strain ROT2, active compounds read low 0.954 | locus YBR231C, strain swc5, active compounds read low 0.999 | locus YBR279W, strain paf1, active compounds read low 1.02 | locus YCL011C, strain gbp2, active compounds read low 1.01 | locus YCL016C, strain dcc1, active compounds read low 1.02 | locus YCL029C, strain bik1, active compounds read low 0.983 | locus YCL069W, strain vba3, active compounds read low 0.988 | locus YCR088W, strain abp1, active compounds read low 1.01 | locus YDL005C, strain med2, active compounds read low 0.998 | locus YDL035C, strain GPR1, active compounds read low 0.993 | locus YDL040C, strain nat1, active compounds read low 0.993 | locus YDL074C, strain BRE1, active compounds read low 0.99 | locus YDL101C, strain DUN1, active compounds read low 0.976 | locus YDL134C, strain PPH21, active compounds read low 0.969 | locus YDL185W, strain tfp1, active compounds read low 0.992 | locus YDL192W, strain arf1, active compounds read low 0.983 | locus YDR001C, strain nth1, active compounds read low 1 | locus YDR069C, strain doa4, active compounds read low 0.993 | locus YDR101C, strain arx1, active compounds read low 0.989 | locus YDR137W, strain rgp1, active compounds read low 1.02 | locus YDR150W, strain NUM1, active compounds read low 0.973 and 1.01 | locus YDR159W, strain sac3, active compounds read low 0.94 | locus YDR162C, strain NBP2, active compounds read low 0.991 | locus YDR195W, strain ref2 0.956 | locus YDR297W, strain sur2, active compounds read low 1 | locus YDR318W, strain mcm21, active compounds read low 0.99 | locus YDR334W, strain swr1, active compounds read low 1 | locus YDR335W, strain msn5, active compounds read low 1.02 | locus YDR388W, active compounds read low 0.994 | locus YDR392W, strain spt3, active compounds read low 0.977 | locus YDR502C, strain sam2, active compounds read low 1 | locus YEL003W, strain gim4, active compounds read low 0.997 | locus YEL037C, strain rad23, active compounds read low 1.02 | locus YEL061C, strain CIN8 (second series), active compounds read low 0.988 | locus YEL061C, strain CIN8, active compounds read low 0.991 | locus YER002W, strain NOP16, active compounds read low 0.986 | locus YER015W, strain faa2, active compounds read low 1 | locus YER016W, strain bim1, active compounds read low 1.02 | locus YER110C, active compounds read low 0.969 | locus YER111C, strain swi4, active compounds read low 1.01 | locus YER155C, strain BEM2 (second series), active compounds read low 0.984 | locus YER155C, strain BEM2, active compounds read low 1.02 | locus YER167W, strain BCK2, active compounds read low 0.995 | locus YFR010W, strain ubp6, active compounds read low 0.984 | locus YGL078C, strain dbp3, active compounds read low 0.988 | locus YGL086W, strain mad1, active compounds read low 0.994 | locus YGL167C, strain pmr1, active compounds read low 1.01 | locus YGL173C, strain kem1, active compounds read low 0.976 | locus YGL227W, strain vid30, active compounds read low 0.998 | locus YGL240W, strain doc1, active compounds read low 0.974 | locus YGL248W, strain PDE1, active compounds read low 0.978 | locus YGL253W, strain hxk2, active compounds read low 1.02 | locus YGR078C, strain PAC10, active compounds read low 0.991 | locus YGR135W, strain pre9, active compounds read low 0.983 | locus YGR229C, strain SMI1, active compounds read low 1 | locus YGR252W, strain gcn5, active compounds read low 0.945 | locus YHR013C, strain ard1, active compounds read low 1.03 | locus YHR027C, strain rpn1, active compounds read low 0.996 | locus YHR030C, strain SLT2, active compounds read low 0.986 and 0.989 | locus YHR079C, strain IRE1 (second series), active compounds read low 0.994 | locus YHR079C, strain IRE1, active compounds read low 1.05 | locus YHR094C, strain hxt1, active compounds read low 0.996 | locus YHR129C, strain ARP1, active compounds read low 0.993 | locus YHR142W, strain chs7, active compounds read low 1.03 | locus YHR200W, strain rpn10, active compounds read low 0.989 | locus YIL066C, strain RNR3, active compounds read low 0.982 | locus YIL073C, strain SPO22, active compounds read low 0.935 | locus YIL125W, strain kgd1, active compounds read low 0.995 | locus YIR030C, strain dcg1, active compounds read low 0.98 | locus YJL092W, strain hpr5, active compounds read low 1.01 | locus YJL095W, strain BCK1 (second series), active compounds read low 1.01 | locus YJL095W, strain BCK1, active compounds read low 1.02 and 1 | locus YJL115W, strain asf1, active compounds read low 1.02 | locus YJL129C, strain trk1, active compounds read low 1.04 | locus YJL134W, strain LCB3, active compounds read low 0.985 | locus YJL154C, strain vps35, active compounds read low 0.996 | locus YJL164C, strain tpk1, active compounds read low 0.998 | locus YJL166W, strain qcr8, active compounds read low 0.998 | locus YJL168C, strain set2, active compounds read low 1 | locus YJL187C, strain SWE1 (second series), active compounds read low 0.973 | locus YJR043C, strain POL32, active compounds read low 1 | locus YJR066W, strain TOR1, active compounds read low 0.968 | locus YJR075W, strain HOC1, active compounds read low 0.99 and 1.01 | locus YKL009W, strain mrt4, active compounds read low 0.999
